Experimental data published in PubChem BioAssay AID463173 (ICCB-Longwood Screening Facility, Harvard Medical School, 2010).
Hit rate of the full screen: of about 52,000 compounds, about 1,700 (3.3%) were called active. Rule as the data show it: active = survival mostly below about 52% (no sharp cut-off); inactive = mostly above about 56%. Only a selection was taken, and actives are over-represented in it overall.

Test system: Wild type
Test: growth inhibition of S. aureus wild type versus tarO mutant, primary screen, teichoic acid synthesis inhibitors, RN4220, OD600 (AID 463173)
Details: S. aureus RN4220 wild type/DeltatarO growth, OD600, 18 h, stronger effect = lower value, screened at 18.75 µg/mL (by protocol)

| Structure (SMILES) | survival |
| --- | --- |
| CCc1ccc(NC(=O)Cn2c(=O)n(CC3CCCO3)c(=O)c3cc(OC)c(OC)cc32)cc1 (stereo not drawn) | 68% (inactive) |
| CCOc1ccc(CCNC(=O)c2ccc3c(c2)nc2n3CCOC2)cc1OCC | 63% (inactive) |
| COc1ccc(OC)c(CNc2ncc(-c3ccc(Cl)cc3)n2C)c1 | 34% (inactive) |
| COc1ccc(N(Cc2cccs2)C(=O)COc2cccc(C)c2C)cc1 | 12% (active) |
| Cc1ccc(C)c(N2CCN(c3nc4ccc(C)cc4nc3-n3nc(C)cc3C)CC2)c1 | 86% (inactive) |
| Clc1ccccc1Cn1c(-c2cccs2)nc2ccccc21 | -3% (active) |
| CC(C)(C)c1ccc(S(=O)(=O)N2CCC(Oc3ccc(-n4cnnn4)cc3)CC2)cc1 | 81% (inactive) |
| NC(=O)c1c(NC(=O)c2noc3c2CCCC3)sc2c1CCCC2 | 73% (inactive) |
| COc1cccc(NC(=O)C2CC(=O)N(c3ccc(Br)cc3)C2)c1 (stereo not drawn) | 63% (inactive) |
| CCOc1cccc(C2c3c(oc4cc(C)c(C)cc4c3=O)C(=O)N2c2nc(C)c(C)s2)c1 (stereo not drawn) | 71% (inactive) |
| Cc1ccc(C)c(N2CCN(S(=O)(=O)c3ccc4oc(=O)c5ncn(C)c5c4c3)CC2)c1 | 81% (inactive) |
| O=C(CCn1nc(-c2ccccc2)c2ccccc2c1=O)Nc1ccccc1 | 86% (inactive) |
| O=C(Nc1ccc(OC(F)(F)F)cc1)NC1COc2ccccc2C1 (stereo not drawn) | -3% (active) |
| COc1ccc(OC)c(NC(=O)CCCOc2cc(=O)n(C)c3ccccc23)c1 | 64% (inactive) |
| CCN(CC)C(=O)c1cc(-c2ccc(Cl)cc2)on1 | 51% (inactive) |
| CCCCNC(=O)c1ccc(-c2nc(CS(=O)(=O)c3ccc(C)cc3)c(C)o2)cc1 | 83% (inactive) |
| CCCOc1ccccc1C(=O)N1CCC(c2nc3ccccc3s2)CC1 | 68% (inactive) |
| COc1ccc(S(=O)(=O)N(Cc2ccccc2)Cc2nc3ccccc3c(=O)[nH]2)cc1 | 113% (inactive) |
| Cc1ccc2nc(NC(=O)CSc3nccn3Cc3ccc(Cl)cc3)sc2c1 | 72% (inactive) |
| Cc1nc2sc(C(N)=O)c(N)c2c(-c2ccc(Br)cc2)c1C(=O)Nc1ccc(Cl)cc1 | -7% (active) |
| Cc1ccc(Cl)cc1N1CCN(CCCNC(=O)c2ccc3nc(N4CCCCC4)sc3c2)CC1 | 45% (inactive) |
| Cc1cc(C)cc(NC(c2cccc(Cl)c2)c2nnc(-c3ccccc3)o2)c1 (stereo not drawn) | 91% (inactive) |
| CCOc1ccc(-n2c(=O)c3c(C)c(C(=O)N(C)C)sc3n(CC(=O)Nc3c(C)cc(C)cc3C)c2=O)cc1 | 68% (inactive) |
| Cc1ccc(C(C)C)c(OCC(=O)Nc2ccc(C(=O)OC3CCCCC3)cc2)c1 | 6% (active) |
| CCc1nn2c(-c3ccccc3OC)ccnc2c1-c1ccccc1 | -12% (active) |

| Structure (SMILES) | survival |
| --- | --- |
| CCOC(=O)C(Cc1c[nH]c2ccccc12)NC(=O)COc1ccc(Cl)c(C)c1 (stereo not drawn) | 8% (active) |
| N#Cc1ccc(OC(=O)c2cc(-c3ccc4c(c3)OCCO4)on2)cc1 | 117% (inactive) |
| O=C(CCC(=O)N1CC2CCCN2c2ccccc21)NCc1cccc(Cl)c1 (stereo not drawn) | 10% (active) |
| COc1ccc(-c2cc(C(=O)Oc3ccc(C)c(C)c3)c3ccccc3n2)cc1 | 30% (inactive) |
| c1ccc(-c2nc(N3CCCCC3)c3ccccc3n2)cc1 | 130% (inactive) |
| CC(C)Oc1ccc(CNC(=O)C2CCN(Cc3cc4ccccc4n3Cc3ccccc3)CC2)cc1 | 93% (inactive) |
| Clc1ccc(Nc2c(-c3ccccc3Cl)nc3ccc(Cl)cn23)cc1 | 25% (inactive) |
| CC(C)c1ccccc1NC(=O)Cn1cnc2c1c(=O)n(C)c(=O)n2C | 93% (inactive) |
| O=C(CSc1nc2c([nH]c3ccccc32)c(=O)n1-c1ccccc1)Nc1cccc(C(F)(F)F)c1 | -6% (active) |
| CCc1ccc(OCC(=O)Nc2ccc3c(c2)c2ccccc2n3CC)cc1 | 69% (inactive) |
| O=C(Nc1c(C(=O)Nc2ccc(F)cc2)oc2ccccc12)c1ccccc1F | 30% (inactive) |
| Cc1ccc(NC(=O)Cn2c(=O)n(CCCCC(=O)NCc3ccccc3Cl)c(=O)c3ccccc32)cc1C | 74% (inactive) |
| CCc1nn2c(=O)cc(COC(=O)Cc3ccccc3)nc2s1 | 59% (inactive) |
| CCOC(=O)c1ccc(N2CCN(c3ccccc3OC)CC2)c(NC(=O)Nc2ccc(CC)cc2)c1 | 80% (inactive) |
| Cc1cccc(-c2nc(N3CCN(c4ccc(F)cc4)CC3)c3ccccc3n2)c1 | 64% (inactive) |
| COC(=O)c1sc(-c2ccccc2)cc1NC(=O)Nc1ccccc1Cl | 5% (active) |
| CCOc1ccc(-c2c(C)nn3c(C)c(C(=O)Nc4cc(C)cc(C)c4)cnc23)cc1OCC | 133% (inactive) |
| CCCCN(CC)CCNc1ncnc2onc(-c3ccc(Cl)cc3)c12 | 82% (inactive) |
| CCCS(=O)(=O)c1ncc(Cl)c(C(=O)N(Cc2ccccc2)Cc2ccco2)n1 | 44% (inactive) |
| CCCSc1nc2sc3c(c2c(=O)n1-c1ccc(C)c(Cl)c1)CCN(C(C)=O)C3 | 87% (inactive) |
| CCc1ccc(NC(=O)CN(c2ccc(C)cc2)S(=O)(=O)c2c(C)nn(C)c2C)cc1 | 76% (inactive) |
| CCOc1ccc(C(=O)CSc2nnc3cc(C)c4ccccc4n23)cc1 | 85% (inactive) |
| CCOc1ccccc1NC(=O)CC(c1ccc(F)cc1)N1Cc2ccccc2C1=O (stereo not drawn) | 80% (inactive) |
| CC(=O)c1ccc(C(=O)N(Cc2cccnc2)c2nc3c(C)c(C)ccc3s2)cc1 | -3% (active) |
| COc1ccc(-c2noc(CN(C(=O)c3ccccc3Cl)C(C)C)n2)cc1 | 97% (inactive) |

| Structure (SMILES) | survival |
| --- | --- |
| CCCCN(CC)CCCNC(=O)c1cc2c(=O)oc3ccc(C)cc3c2s1 | 97% (inactive) |
| CC(C)c1ccc(NS(=O)(=O)c2ccc3[nH]cc(C(=O)NC4CCCC4)c(=O)c3c2)cc1 | 7% (active) |
| Cc1c(Cl)cccc1Nc1nn2c(=O)c3ccc(C(=O)NCCC4=CCCCC4)cc3nc2s1 | 74% (inactive) |
| CCn1cc(C(=O)NCC(C)C)c(=O)c2cc(F)c(N3CCN(C(=O)c4ccco4)CC3)cc21 | 107% (inactive) |
| Cc1ccc(CN2CCC(CNc3ncnc4onc(-c5ccc(Cl)cc5)c34)CC2)cc1 | 77% (inactive) |
| COc1ccc(-c2cc(C(F)(F)F)nc(SCCC(=O)Nc3cccc(O)c3)n2)cc1 | 80% (inactive) |
| Cc1cccc(NC(=O)C2CCN(c3nnc(-n4c(C)ccc4C)s3)CC2)c1C | 132% (inactive) |
| Cc1cc(C)cc(NC(=O)CCS(=O)(=O)c2cccc3nsnc23)c1 | 64% (inactive) |
| CCn1c2c(c(=O)n3ncc(C(=O)Nc4ccc(C(=O)OC)cc4)c13)CN(Cc1ccc(OC)cc1)CC2 | 55% (inactive) |
| N#C/C(=C\c1ccc(-c2ccc(F)cc2F)o1)c1nc2ccccc2[nH]1 | 38% (inactive) |
| COc1ccc(NCc2nc3ccccc3n2CCOc2ccc(C)cc2)cc1 | -18% (active) |
| CCc1ccc(NC(=O)c2cc3nc(-c4ccc(C)cc4)cc(C(F)(F)F)n3n2)cc1 | 60% (inactive) |
| O=c1cccc2n1CC1CC(C2)N(c2nc(N3CCCCC3)nc(N3CCCCC3)n2)C1 (stereo not drawn) | 104% (inactive) |
| CCOC(=O)c1ccc(NC(=O)CCn2ccc(C)n2)cc1 | 110% (inactive) |
| CCOC(=O)c1c(C)[nH]c(C)c1S(=O)(=O)N(C)CC(=O)Nc1cccc(C(F)(F)F)c1 | 69% (inactive) |
| O=C(CSc1nc(-c2ccc(F)cc2)[nH]c1-c1ccccc1)Nc1ccccc1 | 70% (inactive) |
| CSc1ccccc1-c1nnc(NC(=O)c2ccc3c(c2)OCCO3)o1 | 123% (inactive) |
| CCOc1ccc(Nc2c(S(=O)(=O)c3ccccc3)cnc3ccccc23)cc1 | 38% (inactive) |
| CCc1ccc2occ(CC(=O)N(Cc3ccccc3)C3CCS(=O)(=O)C3)c2c1 (stereo not drawn) | 77% (inactive) |
| COc1ccc(C(=O)Nc2ccc3nc(N4CCC(C)CC4)cc(C)c3c2)cc1 | 86% (inactive) |
| COc1ccc(S(=O)(=O)c2cnc3cc(OC)c(OC)cc3c2N2CCCC(C)C2)cc1 (stereo not drawn) | 84% (inactive) |
| CCNc1nc(NC(N)=S)nc(NC(C)(C)C)n1 | 112% (inactive) |
| O=C(CSc1n[nH]c(-c2ccc(F)cc2)n1)NCCc1ccccc1 | 120% (inactive) |
| COc1ccccc1CNC(=O)c1c[nH]c2ccc(S(=O)(=O)Nc3cc(C)cc(C)c3)cc2c1=O | 67% (inactive) |
| COc1ccc(NC(=O)C2CCCN(S(=O)(=O)c3ccc(F)cc3)C2)cc1 (stereo not drawn) | 85% (inactive) |

| Structure (SMILES) | survival |
| --- | --- |
| CSc1ccc(CCNC(=O)c2c(C)oc3ncn(C)c(=O)c23)cc1 | -4% (active) |
| Cc1nc2cc(C(=O)NCCC3=CCCCC3)ccc2n1-c1ccc(Br)cc1 | 75% (inactive) |
| CCCn1c(=O)c2sccc2n2c(CCCC(=O)N3CCN(c4ccc(OC)cc4)CC3)nnc12 | 99% (inactive) |
| CCc1ccc(C2c3c(-c4cc(C)ccc4O)n[nH]c3C(=O)N2CCO)cc1 (stereo not drawn) | 78% (inactive) |
| COc1ccccc1C(=O)Nc1ccc(-c2cc(C(F)(F)F)nn2-c2ccccc2)cc1 | 39% (inactive) |
| CCN(CC)c1cc(NC2CCCCC2)c2c3c(onc13)-c1ccccc1C2=O | 5% (active) |
| O=C(O)CSc1nc2ccccc2nc1N1CCCCC1 | 62% (inactive) |
| COC(=O)c1cc2oc(C)cc2n1Cc1ccc(C)cc1 | 68% (inactive) |
| CCc1nn2c(=O)cc(COC(=O)c3cccc(NC(=O)CCc4ccccc4)c3)nc2s1 | 72% (inactive) |
| COc1ccc(NC(=O)CSc2nc3ccccc3nc2N2CCC(C)CC2)cc1 | 45% (inactive) |
| Cc1ccn2c(Nc3ccc(F)cc3)c(-c3ccccn3)nc2c1 | 79% (inactive) |
| CCOC(=O)c1ccccc1NC(=O)c1cc2ccc3cccnc3c2[nH]1 | 121% (inactive) |
| CCC(C)NC(=O)C1CCN(S(=O)(=O)c2ccc3c(ccn3CC)c2)CC1 (stereo not drawn) | 0% (active) |
| CCN1CCC(N(Cc2cccc(OC)c2)C(=O)Nc2cccc(C)c2C)CC1 | -3% (active) |
| COc1ccccc1CN1C(=O)C(=O)c2cccc(C)c21 | 107% (inactive) |
| O=S(=O)(NCc1ccc(F)cc1)c1ccc2[nH]c3c(c2c1)CCCCC3 | 55% (inactive) |
| CCOc1ccc(NC(=O)c2ccc(-c3cccc(Cl)c3C)o2)cc1 | 66% (inactive) |
| COC(=O)c1c(NC(=O)CCCOc2cccc(C)c2)sc2c1CCC2 | 12% (active) |
| CCOc1ccc(NC(=O)c2c(NC(=O)Cc3ccccc3)sc3c2CCCC3)cc1 | 69% (inactive) |
| CCOc1ccc(S(=O)(=O)Nc2ccc3oc4c(c3c2)CC(C)CC4)cc1 (stereo not drawn) | 60% (inactive) |
| Cc1ccc(C)c(N2CCN(C(=O)c3ccc(NC(=O)c4nsc5ccccc45)cc3)CC2)c1 | 63% (inactive) |
| CCOc1cc(C(=O)N(Cc2nc(-c3ccc(C)cc3)no2)C(C)C)cc(OCC)c1OCC | 15% (active) |
| Cc1ccc(OCCn2cc(C(=O)C3CCCCC3)c3ccccc32)cc1 | 1% (active) |
